# Measured values: PubChem BioAssay AID2102 (Southern Research Specialized Biocontainment Screening …, 2009)
# About 210 (19%) of roughly 1,100 compounds were called active. The rule behind the calls is not given here. These entries were drawn from the full list. Results with a measured potency or affinity are listed apart.
# Experiment: host cell cytotoxicity, dose response, cytotoxicity control for SV40 T antigen inhibitor project, selected hits (AID 2102);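 note: cells exposed to compounds for 72 hours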
# Conditions: Host cell viability cytotoxicity counter-screen; series mostly up to 50 µM
row,Compound,outcome
1,Cc1ccnc(-n2sc3ccccc3c2=O)n1,inactive
2,O=c1c2ccccc2sn1-c1nccs1,inactive
3,COc1ccc(/C=N/NC(=O)c2ccoc2C)cc1O,inactive
4,O=C(Nc1ccc(O)cc1)c1ccc2c(c1)C(=O)N(N1C(=O)c3ccccc3C1=O)C2=O,inactive
5,CC(C)c1ccc(C2CC(=O)N3CN(C)CSC3=C2C#N)cc1 (stereo not given),inactive
6,O=C(CCCCl)NC1=NN(c2ccccc2)C(=O)C1,inactive
7,CCOc1cc(/C=C2/N=C(C)C(C(=O)OC)=C2O)ccc1O,inactive
8,NC1=NC(=O)/C(=C\c2ccco2)S1,inactive
9,C=CCOc1ccccc1CNc1ccc2[nH]c(=O)[nH]c2c1,inactive
10,O=c1[nH]c2ccc(NCc3ccc(F)cc3)cc2[nH]1,inactive
11,COc1cc(/C=N/NC(=O)c2ccccc2O)ccc1OC(=O)CC1SC(=O)NC1=O (stereo not given),inactive
12,COc1cc(/C=N\Nc2nc(-c3cccs3)c(NC(C)=O)s2)ccc1O,inactive
13,CCOc1cc(/C=N/Nc2nc(-c3cccs3)c(NC(C)=O)s2)ccc1O,inactive
14,CCN(CC)c1ccc(NC(=O)COC(=O)COc2ccccc2[N+](=O)[O-])cc1,inactive
15,CCOC(=O)C[n+]1c(C)sc2ccc(OC)cc21,inactive
16,CC(Nc1ccc(N2CCOCC2)cc1)C(=O)N1c2ccccc2CC1C (stereo not given),inactive
17,COc1cc(/C=N/NC(=O)c2cccs2)ccc1O,inactive
18,CCOC(=O)c1cc(-c2ccc(N)cc2)sc1N,inactive
19,CCN(CC)c1ccc(/C=N/O)cc1,inactive
20,Oc1ccc(/C=N/N2CCN(c3ccccn3)CC2)cc1,inactive

row,Compound,outcome
1,COc1cc(/C=N/NC(=O)C2COc3ccccc3O2)ccc1O (stereo not given),inactive
2,COc1cc(/C(C)=N/NC(=O)CSc2nc3ccccc3[nH]2)ccc1O,inactive
3,O=C(CC1SC(=O)N(c2ccccc2)C1=O)Nc1cccc2ccccc12 (stereo not given),inactive
4,Cc1csc(N/N=C/c2ccc(O)c([N+](=O)[O-])c2)n1,inactive
5,CCN(CC)c1ccc(NC(=O)c2cccnc2)c(C)c1,inactive
6,CCN(CC)c1ccc(NC(=O)c2cccc(F)c2)c(C)c1,inactive
7,Oc1ccc(C=Nc2ccc(N3CCOCC3)cc2)c(O)c1,inactive
8,COc1cc(SC#N)ccc1N=Cc1c(C)[nH]n(-c2ccc(C)cc2C)c1=O,inactive
9,O=C1c2ccccc2NC2(CCCCC2)N1c1ccc(O)cc1,inactive
10,CCN(CC)c1ccc(NC(=O)CSc2nnc3nc(C)cc(C)n23)cc1,inactive
11,COC(=O)C1=C(O)/C(=C/c2cccc(OC)c2O)N=C1C,inactive
12,CC(=O)Nc1ccc(N2CCCCC2)cc1,inactive
13,CN(C)c1ccc(NC(=O)CN2CCN(c3ccc(F)cc3)CC2)cc1,inactive
14,COc1cc(/C=N/NC(=O)CNc2n[nH]c(=O)[nH]c2=O)ccc1O,inactive
15,COc1ccc(OC)c(CCNC(=O)Cn2sc3nc(C)cc(C)c3c2=O)c1,inactive
16,CCN(CC)S(=O)(=O)c1ccc(C(=O)Oc2coc(CSc3nc(C)cc(C)n3)cc2=O)cc1,inactive
17,FC(F)(F)C1CCCN(c2nsc3ccccc23)C1 (stereo not given),inactive
18,Nc1ncc(N=Nc2cc(C(=O)O)ccc2Cl)s1,inactive
19,CCn1c(SCC(=O)c2ccc(O)c(O)c2)nnc1-c1ccccc1OC,inactive
20,COc1cc(/C=N/NC(=O)c2nnn(-c3nonc3N)c2-c2cccs2)ccc1O,inactive
